Test results published in PubChem BioAssay AID686979 (National Center for Advancing Translational Sciences (NCATS), 2013).
Hit rate of the full screen: of about 420,000 compounds, about 50,000 (12%) were called active. Roughly 26% stayed inconclusive and do not appear here. Calls come from the whole dose curve; as a rule, active = well fitted inhibition curve with a large enough effect; inconclusive = small, poorly fitted or top-dose-only effect; inactive = flat fitted curve, though single readings scatter. What follows is part of a selection rich in actives, with near analogues and random picks from the rest.

assay: qHTS for Inhibitors of human tyrosyl-DNA phosphodiesterase 1 (TDP1): qHTS in cells in presence of CPT; settings: chicken DT40 Tdp1-/-;hTDP1 cells + 20 nM CPT, ATP luminescence, 48 h; series mostly up to 46.2 µM; activity change, negative = growth inhibition: at the top concentration; note: nearly all actives have a fitted effect of over 55% in size
Summary of the method: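 Cell growth measured by CellTiter-Glo luminescence after a minimum 48 h, 37 C compound exposure with 20 nM CPT in Tdp1-knockout DT40 cells stably expressing hTDP1, seeded 400/well; qHTS titration format.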
% is set by controls: 0 for no effect and ±100 for the full control effect; potency is the fitted concentration of half-maximal effect.

SMILES | activity change, negative = growth inhibition | Potency
CSCCC(NC(=O)COc1ccccc1)C(=O)OCCOc1ccc(F)cc1 (stereo not given) | 1.47% (inactive) | 
Cc1c(CNC2CCCCC2)c(C(=O)O)c(C)n1Cc1cccc(Cl)c1 | -21.2% (inactive) | 
COc1cccc(CNS(=O)(=O)c2csc(C(N)=O)c2)c1 | -15.7% (inactive) | 
CCN(CC(=O)NCc1cccs1)C(=O)/C=C/c1ccc(C)cc1 | -23.4% (inactive) | 
O=C(CSc1nc(Nc2ccccc2)nc(N2CCOCC2)n1)Nc1cc(Cl)ccc1O |  | 25.9 µM (active)
COc1ccc(OC)c(NC(=O)C2CCCN2S(=O)(=O)c2ccc3c(c2)CC(C)N3C(C)=O)c1 (stereo not given) |  | 20.6 µM (active)
COc1cccc(NC(=O)CN2CCN(c3nc(-c4cccc(OC)c4)cs3)CC2)c1 | -27.1% (inactive) | 
COc1cccc(C(=O)NNS(=O)(=O)c2ccc(F)cc2)c1 | 0.492% (inactive) | 
CCOC(=O)c1cnc(COc2ccccc2Cl)[nH]c1=O | -1.8% (inactive) | 
CC1=CC(C)(C)NC(=S)N1NC(=O)c1ccccc1Cl | 7.93% (inactive) | 
COc1ccc(C)cc1NC(=O)CSc1cccc[n+]1[O-] | 1.37% (inactive) | 
Cc1nn(CC(=O)N2CCN(c3cccc(C(F)(F)F)c3)CC2)c(=O)c2cc3sccc3n12 | -2.5% (inactive) | 
COc1ccc(OC)c(Nc2nc(-c3ccc(O)c(O)c3)cs2)c1 |  | 0.82 µM (active)
CNC(=O)C(NC(=O)c1ccccc1)=C(C)C | 1.28% (inactive) | 
Cc1cc(C)c(C2C3=C(Nc4c2c(C)nn4-c2ccccn2)c2ccccc2C3=O)c(C)c1 (stereo not given) |  | 13 µM (active)
CCN(C(=O)CSc1nnc(-c2ccc(OC(F)F)cc2)n1N)C1CCS(=O)(=O)C1 (stereo not given) | -1.93% (inactive) | 
COc1ccc(CCNC(=O)c2ccc(CS(=O)(=O)c3ccc(Br)cc3)o2)cc1OC |  | 20.6 µM (active)
O=C(NCCN1CCOCC1)c1cnn(-c2nccc(-c3cccs3)n2)c1C1CC1 | 2.01% (inactive) | 
CCC1CN(S(=O)(=O)c2cc(-c3cc(C)no3)ccc2C)c2cc(C)ccc2O1 (stereo not given) |  | 20.6 µM (active)
COCC(C)NC(=O)COc1nncc2ccccc12 (stereo not given) | -4.2% (inactive) | 
COc1cc(CN2CCNC(=O)C2CC(=O)NCCc2ncccc2C)cc(OC)c1 (stereo not given) | 26.1% (inactive) | 
CCOc1c(Nc2cccc(Cl)c2)c(=O)c1=O | -0.433% (inactive) | 
CN1CCN(C(=O)c2ccc(-c3cc4nc(NCc5cccnc5)n(C)c(=O)c4s3)cc2)CC1 | 3.92% (inactive) | 
COc1ccc(NC(=O)CSc2nnc(-c3nnn(-c4ccc(F)cc4)c3C)o2)cc1 |  | inactive
CO[C@H]1[C@H](NC(=O)C(C)C)c2ccccc2C12CCN(Cc1cnc(N(C)C)s1)CC2 | 1.26% [at 9.04 µM] (inactive) | 
c1csc(-c2nc(-c3ccncc3)no2)c1 | 1.73% (inactive) | 
CCCCn1c(N)c(N(CC(C)C)C(=O)C2CSC3(C)CCC(=O)N23)c(=O)[nH]c1=O (stereo not given) | -2.75% (inactive) | 
COc1ccc2[nH]c3c(=O)n(Cc4ccco4)cnc3c2c1 | -2.12% (inactive) | 
Cc1ccc(N2C(=O)CC(NCc3ccc4c(c3)OCO4)C2=O)cc1Cl (stereo not given) | 2.01% (inactive) | 
Cc1sc2ncnc(SCC(=O)NC3CCS(=O)(=O)C3)c2c1C (stereo not given) | 0.145% (inactive) | 
